# In PubChem BioAssay:
# Values joined by “and” are separate entries in the source; they are usually repeats but may differ in a detail not shown here. Equal entries are not always repeated. Active and inactive are the calls of the source. Unless noted, no rule for the calls is given here.
# Key:
# [1] = P. berghei load reduction in hepatocytes – cell-based, HepG2, luciferase luminescence, HepG2 viability, primary screen (AID 624349; in the data active = parasite load remaining mostly below about 12%, no sharp cut-off; inactive = mostly above about 10%;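 also: 100% = mean of DMSO negative control wells on the same plate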); conditions: P. berghei liver stage in HepG2, luciferase luminescence, concentration not given here; parasite load remaining: stronger effect = lower value; viability: measured here: HepG2 viability without parasites
# [2] = viability loss with induced miR-34 in A549 – imaging, A549 dox-inducible miR-34, nuclei and caspase counts, primary screen (AID 1347080;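 active = compounds whose cell count with miR-34 switched on is under 0.7 times the count with it off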); conditions: A549 miR-34 inducible, Hoechst nuclei count, 48 h
# [3] = chitosan synthesis blockers in C. neoformans – flow cytometry, Cibacron Brilliant Red staining (AID 1347148); conditions: Cryptococcus neoformans chitosan, stronger effect = lower value; at 10 µM unless noted;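 also: compound exposure lasted three days at 37 degrees C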
# [4] = liver-stage malaria parasite load reduction – cell-based, known kinase inhibitor set, luminescence, hepatoma host viability (AID 624392); conditions: Plasmodium liver stage in hepatoma cells, luciferase luminescence, concentration not given here; liver cell % of control: measured here: host liver cell viability; parasite % of control: stronger effect = lower value;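 also: infected cells incubated roughly two days before readout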
# [5] = stronger effect = lower value, cell number ratio, induced over uninduced
# [6] = measured here: relative caspase fold change +Dox/-Dox
# [7] = measured here: total cells with miR-34 induction, stronger effect = lower value
# [8] = measured here: total cells without miR-34 induction
compound,measurement,setting,value
CCOCCOCCOCCOCCOCCOCCOCCOCCOCCO (tested in a mixture with another compound),parasite load remaining,[1],30.7% (inactive)
same,viability,[1],102%
same,fold change,[2]; [5],0.959 (inactive)
same,fold change,[2]; [6],1.63
same,cell count,[2]; [7],11300
same,cell count,[2]; [8],11800
CCCCCCCCCCCCCCCC(=O)C1=C(O)[C@H](CO)OC1=O,fold fluorescence,[3],2.82 [at 135.7 µM] (active)
CCCCCCCC/C=C\CCCCCCCC(=O)OC[C@H](O)COP(=O)(O)O,fold fluorescence,[3],3.84 (inactive)
CC(C)(C)n1nc(Cc2cccc3ccccc23)c2c(N)ncnc21,parasite load remaining,[1],40.9% (inactive)
same,viability,[1],75%
same,fold change,[2]; [5],1.05 (inactive)
same,fold change,[2]; [6],1.15
same,cell count,[2]; [7],5260
same,cell count,[2]; [8],5010
CC(=O)OCO[C@H](c1ccc2ccccc2c1)P(=O)(OCOC(C)=O)OCOC(C)=O,fold fluorescence,[3],4.04 [at 110 µM] (inactive)
COC(=O)[C@@H]1CC(=O)O[C@H](C)C/C=C/C=C/[C@H](O)[C@H](C)C[C@H](CC=O)[C@H](OC2O[C@H](C)[C@@H](OC3C[C@@](C)(O)[C@@H](OC(=O)CC(C)C)[C@H](C)O3)[C@H](N(C)C)[C@H]2O)[C@H]1OC (some centres not stated),parasite load remaining,[1],340% (inactive)
same,viability,[1],138%
same,fold change,[2]; [5],0.948 (inactive)
same,fold change,[2]; [6],3.35
same,cell count,[2]; [7],11900
same,cell count,[2]; [8],12600
CO[C@H]1C[C@H](O[C@H]2[C@H](C)[C@@H](OC3O[C@H](C)C[C@H](N(C)C)[C@H]3OC(C)=O)[C@@H](C)C[C@]3(CO3)C(=O)[C@H](C)[C@@H](OC(C)=O)[C@@H](C)[C@@H](C)OC(=O)[C@@H]2C)O[C@@H](C)[C@@H]1OC(C)=O (some centres not stated),parasite load remaining,[1],45.4% (inactive) and 43.2% (inactive)
same,viability,[1],71.3% and 92%
same,fold change,[2]; [5],0.885 (inactive)
same,fold change,[2]; [6],2.77
same,cell count,[2]; [7],11900
same,cell count,[2]; [8],13400
O=C(O)c1ccc(-c2c3nc(c(-c4ccc(C(=O)O)cc4)c4ccc([n-]4)c(-c4ccc(C(=O)O)cc4)c4nc(c(-c5ccc(C(=O)O)cc5)c5ccc2[n-]5)C=C4)C=C3)cc1.[Mn+3],fold fluorescence,[3],4.93 [at 57 µM] (inactive)
OCCN1C[C@@H](O)[C@@H](O)C(O)C1CO (some centres not stated),parasite load remaining,[1],147% (inactive) and 57.2% (inactive)
same,viability,[1],86.4% and 111%
same,fold change,[2]; [5],0.903 (inactive)
same,fold change,[2]; [6],5.56
same,cell count,[2]; [7],12600
same,cell count,[2]; [8],14000
CC(=O)O[C@@H]1C(=O)[C@]2(C)C([C@@H](OC(=O)c3ccccc3)[C@@]3(O)C[C@@H](OC(=O)[C@@H](O)[C@H](NC(=O)c4ccccc4)c4ccccc4)C(C)=C1C3(C)C)[C@@]1(OC(C)=O)CO[C@H]1C[C@H]2O (some centres not stated),fold fluorescence,[3],4.34 [at 58.6 µM] (inactive)
CC(C)CC(=O)N[C@H](C(=O)NC(C(=O)NC(CC(C)C)[C@@H](O)CC(=O)N[C@@H](C)C(=O)N[C@@H](CC(C)C)[C@@H](O)CC(=O)O)C(C)C)C(C)C (some centres not stated),parasite load remaining,[1],20.9% (inactive)
same,viability,[1],180%
same,fold change,[2]; [5],0.937 (inactive)
same,fold change,[2]; [6],3.28
same,cell count,[2]; [7],12400
same,cell count,[2]; [8],13300
CCCCOc1cc(C[C@H]2CNC(=O)N2)ccc1OC,fold fluorescence,[3],8.15 [at 179.6 µM] (inactive)
COc1c2ccoc2nc2c(OC)c(OC[C@@H](O)C(C)(C)O)ccc12,parasite load remaining,[1],153% (inactive)
same,viability,[1],90.5%
same,fold change,[2]; [5],0.816 (inactive)
same,fold change,[2]; [6],1.39
same,cell count,[2]; [7],8040
same,cell count,[2]; [8],9850
c1ccc(-c2[nH]ncc2-c2ccnc3ccccc23)nc1,parasite load remaining,[1],38% (inactive)
same,viability,[1],62.8%
same,liver cell % of control,[4],101%
same,parasite % of control,[4],63.9% (inactive)
same,fold change,[2]; [5],0.893 (inactive)
same,fold change,[2]; [6],0.903
same,cell count,[2]; [7],4970
same,cell count,[2]; [8],5570
CC[N+]1(C)[C@@H]2CC[C@H]1CC(OC(=O)[C@H]1CCC(C(=O)OC3C[C@H]4CC[C@@H](C3)[N+]4(C)CC)(c3ccccc3)c3ccccc31)C2 (some centres not stated),parasite load remaining,[1],96.6% (inactive)
same,viability,[1],101%
same,fold change,[2]; [5],0.889 (inactive)
same,fold change,[2]; [6],1.08
same,cell count,[2]; [7],9010
same,cell count,[2]; [8],10100
CCCCCCCCCCCCCC[C@H](F)C(=O)O,fold fluorescence,[3],6.01 (inactive)
COc1ccc(CC(N)C(=O)N[C@@H]2[C@H](O)[C@@H](n3cnc4c(N(C)C)ncnc43)O[C@H]2CO)cc1 (some centres not stated),fold fluorescence,[3],4.82 [at 106 µM] (inactive)
CCCCC[C@@H](O)/C=C/[C@H]1[C@@H](C/C=C\CCCC(=O)O)[C@H](O)C[C@@H]1O,fold fluorescence,[3],4.83 (inactive)
COc1ccc(CCCO[C@@H](Cn2ccnc2)c2ccc(OC)cc2)cc1,fold fluorescence,[3],7.02 [at 136.4 µM] (inactive)
CC[C@H](C)[C@H](N)C(=O)N[C@@H](CC(N)=O)C(=O)N[C@@H](CC(C)C)C(=O)N[C@@H](CCCCN)C(=O)N[C@@H](C)C(=O)N[C@@H](CC(C)C)C(=O)N[C@@H](C)C(=O)N[C@@H](C)C(=O)N[C@@H](CC(C)C)C(=O)N[C@@H](C)C(=O)N[C@@H](CCCCN)C(=O)N[C@@H](CCCCN)C(=O)N[C@H](C(=O)N[C@@H](CC(C)C)C(N)=O)[C@@H](C)CC,fold fluorescence,[3],3.8 [at 33.8 µM] (inactive)
CCCCC[C@@H](O)/C=C/[C@H]1[C@H](C/C=C\CCCC(=O)O)[C@@H]2CO[C@H]1C2,fold fluorescence,[3],4.13 (inactive)
CCCCC[C@H](O)CCCC(=O)O,fold fluorescence,[3],4.65 [at 265.6 µM] (inactive)
COC(C)(C)CCC[C@H](C)C/C=C/C(C)=C/C(=O)O,fold fluorescence,[3],5.1 (inactive)
CC(/C=C/C(=O)NO)=C\[C@H](C)C(=O)c1ccc(N(C)C)cc1,fold fluorescence,[3],17.7 [at 165.4 µM] (inactive)
CN=C(NC#N)Nc1ccc(C2=NNC(=O)C[C@@H]2C)cc1,fold fluorescence,[3],7.2 [at 175.9 µM] (inactive)
C=C1O[C@](CO)(n2cnc3c(N)ncnc32)[C@@H](O)[C@H]1O,fold fluorescence,[3],10.1 [at 179 µM] (inactive)
CC[C@H]1/C=C(\C)C[C@@H](C)C[C@@H](OC)[C@@H]2O[C@](O)(C(=O)C(=O)N3CCCC[C@@H]3C(=O)O[C@@H](/C(C)=C/[C@H]3CC[C@H](O)[C@@H](OC)C3)[C@@H](C)[C@H](O)CC1=O)[C@@H](C)C[C@H]2OC,fold fluorescence,[3],13.8 [at 63.1 µM] (inactive)
CCCCC[C@@H](O)/C=C/[C@H]1[C@H](CC(=O)CCCCC(=O)O)[C@H](O)C[C@@H]1O,fold fluorescence,[3],4.59 (inactive)
C[S@](=O)c1ccc(-c2nc(-c3ccc(F)cc3)c(-c3ccncc3)[nH]2)cc1,fold fluorescence,[3],8.78 [at 132.5 µM] (inactive)
C/C=C/C/C=C/CCC(=O)[C@@H]1O[C@@H]1C(N)=O,fold fluorescence,[3],8.37 [at 223.9 µM] (inactive)
CCCCC(C)(O)C/C=C/[C@H]1[C@H](CCCCCCC(=O)O)C(=O)C[C@@H]1O (some centres not stated),fold fluorescence,[3],3.98 (inactive)
COC(=O)C1=C(C)NC(C)=C(C(=O)OCCSc2ccccc2)[C@H]1C,fold fluorescence,[3],8.74 [at 138.3 µM] (inactive)
O[C@H]1C=C2CCN3Cc4cc5c(cc4C(C23)[C@@H]1O)OCO5 (some centres not stated),fold fluorescence,[3],10.6 [at 174 µM] (inactive)
COc1ccc(CCN(C)CCC[C@@](C#N)(c2cc(OC)c(OC)c(OC)c2)C(C)C)cc1OC,fold fluorescence,[3],4.22 [at 103.2 µM] (inactive)
COc1c(O)c2c(=O)cc(OC)c3c4c(OC)cc(=O)c5c(O)c(OC)c(C[C@H](C)OC(=O)c6ccccc6)c(c(c1C[C@H](C)OC(=O)Oc1ccc(O)cc1)c23)c54,fold fluorescence,[3],6.48 [at 6.3 µM] (inactive)
C1CCC[C@H]2CCCN3CC[C@@H](CCCCCC[C@@H]4CCCN5CC[C@@H](CC1)O[C@@H]45)O[C@@H]23,fold fluorescence,[3],6.06 [at 11.2 µM] (inactive)
CCCCCCCCCCCCCCCCOC[C@@H](COP(=O)([O-])OCC[N+](C)(C)C)OC,fold fluorescence,[3],4.86 (inactive)
CCCCC[C@@H](O)CC[C@H]1[C@H](CCCCCCC(=O)O)C(=O)C[C@@H]1O,fold fluorescence,[3],5.11 (inactive)
CCCCCCCCCCCCCCCCCCOC[C@@H](COP(=O)([O-])OCC[N+](C)(C)C)OC(C)=O,fold fluorescence,[3],3.94 (inactive)
COC1=C2C[C@H](C)C[C@@H](OC)[C@@H](O)[C@H](C)/C=C(\C)[C@@H](OC(N)=O)[C@H](OC)/C=C\C=C(/C)C(=O)NC(=CC1=O)C2=O,fold fluorescence,[3],25.2 [at 89.2 µM] (inactive)
